Results as given in PubChem BioAssay (NCATS).
Records with an inconclusive call do not appear. A call without a number means that no potency is given here. Calls of active or inactive are those of the source. The call rests on the fitted dose curve; in most records, active means well fitted cell-killing curve with a large enough effect; inconclusive means small, poorly fitted or top-dose-only effect; inactive means no such curve, though single readings can be large or run the other way. *1 amine or outer side, *2 acyl side, *3 side chain or, on linkers, in order; H or OH if unused. Where a SMILES comes first, the peptide text is derived from it. Bridges are numbered along the chain shown (N, C = ends). [ ]: non-standard residue; d: D form. The star is where a group is joined. ξ: configuration not given here. X10 = NC1=NCCC(C(N[*:1])C(=O)[*:2])N1; ΔAla(3-NHCONH2) = NC(=O)NC=C(N)C(=O)O; pGlu = O=C1CC[C@@H](C(=O)O)N1; ξβ3hOrn = NCCCC(N)CC(=O)*; Dap = NC[CH](N)C(=O)O

experiment: qHTS of pediatric cancer cell lines to identify multiple opportunities for drug repurposing: Primary screen for Rh41 cells (AID 1347108); settings: Rh41 rhabdomyosarcoma viability, CellTiter-Glo luminescence, 48 h; series mostly up to 46 µM; further: nearly all actives have a fitted effect of over 70% in size;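 on activity change, negative = cytotoxic: luminescence drop marks cytotoxic hits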
Source text: Drug repurposing or repositioning has been offered as a strategy for drug development in oncology programs. This approach has special potential for childhood cancers and other rare or orphan diseases, where the expected return on new drug development has been a disincentive to pharmaceuticals. […] In this project we exploit the poly-pharmacology of drugs to discover new indications via phenotypic screening of a panel of 19 well-characterized cell lines derived from solid tumors seen in children and adolescents. The goal is to identify approved drugs with previously unrecognized anticancer properties that has the potential to reveal new mechanisms and biological processes involved in carcinogenesis or drug resistance. We employed a titration-based paradigm (quantitative high-throughput screening or qHTS), where all compounds were tested at multiple concentrations for their effect on cell viability. Concentration-response curves (CRCs) were derived directly from the primary screen, and both potency and efficacy values were used to identify compounds with robust bioactivity profiles. We screened the NIH Chemical Genomics Center (NCGC) Pharmaceutical Collection (NPC) and Mechanism Interrogation Plate (MIPE) small molecule collections of approved and investigational compounds against these cell lines; and measured metabolically active cells after 48 hours of compound treatment as a proxy for cell viability. […] Assay Submitter: Nathalia J. Martinez, National Center for Advancing Translational Sciences, National Institutes of Health, Rockville, MD, USA; email: natalia.martinez@nih.gov Shen, M et al. Quantitative high-throughput phenotypic screening of pediatric cancer cell lines identifies multiple opportunities for drug repurposing. Oncotarget 2017 Dec 19;9(4):4758-4772. PMID 29435139.
The cells were obtained from University of North Carolina (UNC), Pediatric Preclinical Testing Program (PPT), and Coriell Institute (CI). qHTS cell viability assay: Cells were assayed in growth media at a density of 500-1,000 cells/well. Five microliters of cells were dispensed into 1,536-well, white, solid-bottom, TC-treated plates (Greiner Bio One) using a multidrop dispenser and incubated at 37 degrees C, 5% CO2, under a humidified atmosphere for 5 hours. Twenty-three nanoliters of compounds and controls (neutral control DMSO or positive control bortezomib at final concentration of 2.3 µM) were subsequently transferred by Kalypsys pintool. For primary screens, the MIPE collection was tested at 11-point dilutions (final concentrations range from 0.78 nM to 46 µM) and the NPC collection at 8-point dilutions (final concentrations range from 0.59 nM to 46 µM). Compounds tested in follow-up screens were assayed at 11-point dilutions. Cells were incubated for 48 hours, followed by addition of 3 µL of CellTiter-Glo (Promega). After a 15 min incubation at room temperature, samples were analyzed for luminescence intensity using a ViewLux High-throughput CCD imager equipped with clear filters.
Potency means the concentration at half of the fitted maximal effect.

**Q.** Which Potency does the source give for `Nc1ccc(C(=O)N2CC3CC(CN(Cc4ccccc4)C3)C2)cc1` here?
**A.** The Potency was “inactive”.

**Q.** With `O=C(COCCOCCOCC(=O)Nc1c(I)cc(I)c(C(=O)O)c1I)Nc1c(I)cc(I)c(C(=O)O)c1I` as the compound, how does the Potency read?
**A.** Its Potency is “inactive”.

**Q.** For `CC(=O)OCC[N+](C)(C)C`, which Potency is on record?
**A.** The Potency was “inactive”.

**Q.** Which Potency does the source give for `O=C(Nc1ccc(S(=O)(=O)N2CCOCC2)cc1)c1cc(Cl)ccc1NS(=O)(=O)c1ccc(Cl)s1` here?
**A.** Its Potency is “inactive”.

**Q.** For `CCC(C(=O)OCCN1CCOC(c2ccccc2)C1C)c1ccccc1` (stereo not given), which Potency is on record?
**A.** Its Potency is “inactive”.

**Q.** Which Potency does the source give for `Cc1c(F)cc2c(=O)c(C(=O)O)cn3c2c1CCC3C` (stereo not given) here?
**A.** Its Potency is “inactive”.

**Q.** With `COc1cc(/C=C/C(N)=O)cc(OC)c1OC` as the compound, how does the Potency read?
**A.** The Potency was “inactive”.

**Q.** Which Potency does the source give for `O=c1[nH]c2ccccc2c(=O)n1CCCl` here?
**A.** Its Potency is “inactive”.

**Q.** Which Potency does the source give for `c1ccc2occc2c1` here?
**A.** Its Potency is “inactive”.

**Q.** With `COc1cc(C(=O)OC(COCCC(C)C)CN2CCOCC2)cc(OC)c1OC` (stereo not given) as the compound, how does the Potency read?
**A.** Its Potency is “inactive”.

**Q.** For `Fc1ccc(C(c2ccc(F)cc2)N2CCNCC2)cc1`, which Potency is on record?
**A.** Its Potency is “inactive”.

**Q.** For `O=C1Nc2ccccc2C1(c1ccc(O)cc1)c1ccc(O)cc1`, which Potency is on record?
**A.** The Potency was “inactive”.

**Q.** For `O=C(OCC1(COC(=O)c2cccnc2)CCCC(COC(=O)c2cccnc2)(COC(=O)c2cccnc2)C1O)c1cccnc1`, which Potency is on record?
**A.** The Potency was “inactive”.

**Q.** For `NCCCC(N)CC(=O)NCC1NC(=O)C(CO)NC(=O)C(N)CNC(=O)C(C2CCN=C(N)N2)NC(=O)C(=CNC(N)=O)NC1=O` (stereo not drawn) (H-[Dap]S[Dap](ξβ3hOrn)[ΔAla(3-NHCONH2)][X10]; lactam 1-C; configuration not given here), which activity change, negative = cytotoxic is on record?
**A.** Its activity change, negative = cytotoxic is 17.6% [at 0.597 µM] (inactive).

**Q.** Which Potency does the source give for `CC(=O)OCC(=O)[C@@]1(O)CCC2C3CCC4=CC(=O)CC[C@]4(C)C3[C@@H](O)C[C@@]21C` (stereo not given in full) here?
**A.** The Potency was “inactive”.

**Q.** With `CCC(CN)=C(c1ccccc1)c1ccccc1` as the compound, how does the Potency read?
**A.** The Potency was “inactive”.

**Q.** Which Potency does the source give for `O=C(CCCl)NCCc1ccccc1` here?
**A.** Its Potency is “inactive”.

**Q.** For `O=C(O)c1[nH]n(-c2ccc(S(=O)(=O)O)cc2)c(=O)c1N=Nc1ccc(S(=O)(=O)O)cc1`, which Potency is on record?
**A.** Its Potency is “inactive”.

**Q.** With `O=C(CO)[C@@H](O)[C@H](O)[C@@H](O)CO` as the compound, how does the Potency read?
**A.** The Potency was “inactive”.

**Q.** For `O=C(O)Cn1cnnn1`, which Potency is on record?
**A.** The Potency was “inactive”.

**Q.** Which Potency does the source give for `CC(C)C(C)(C)C(C)(C)C(C)(C)S` here?
**A.** Its Potency is “inactive”.

**Q.** With `CC1(C)O[C@@H]2C[C@H]3[C@@H]4CCC5=CC(=O)C=C[C@]5(C)[C@@]4(F)[C@@H](O)C[C@]3(C)[C@]2(C(=O)CO)O1` as the compound, how does the Potency read?
**A.** The Potency was “inactive”.

**Q.** With `CCOC(=O)O[C@]1(C(=O)OCCl)CC[C@H]2[C@@H]3CCC4=CC(=O)C=C[C@]4(C)[C@H]3[C@@H](O)C[C@@]21C` as the compound, how does the Potency read?
**A.** Its Potency is “inactive”.

**Q.** Which Potency does the source give for `CO[C@@H]1[C@@H](OC)[C@H](C)[C@@](O)(CC(=O)O)O[C@H]1[C@H](C)[C@H]1O[C@@]2(CC[C@@](C)([C@H]3CC[C@@](C)([C@@H]4O[C@@H]([C@H]5O[C@](C)(O)[C@H](C)C[C@@H]5C)C[C@@H]4OC4C[C@H](OC)[C@@H](OC)[C@H](C)O4)O3)O2)C[C@H](O)[C@H]1C` (stereo not given in full) here?
**A.** The Potency was 4.22 µM (active).

**Q.** For `C/C(=C(/OCCOc1ccc(Cl)cc1)c1ccc(Cl)cc1Cl)n1ccnc1`, which Potency is on record?
**A.** Its Potency is “inactive”.

**Q.** Which Potency does the source give for `CCNC(=O)[C@@H]1CCCN1C(=O)[C@H](CCCN=C(N)N)NC(=O)[C@H](CC(C)C)NC(=O)CNC(=O)[C@H](Cc1ccc(O)cc1)NC(=O)[C@H](CO)NC(=O)[C@H](Cc1c[nH]c2ccccc12)NC(=O)[C@H](Cc1cnc[nH]1)NC(=O)[C@@H]1CCC(=O)N1` ([pGlu]HWSYGLRP-NHEt) here?
**A.** Its Potency is “inactive”.

**Q.** Which Potency does the source give for `CCS(=O)(=O)c1ccc(OC)c(C(=O)OC)c1` here?
**A.** The Potency was “inactive”.

**Q.** With `CC(=O)N[C@@H](CCC(N)=O)C(=O)O` as the compound, how does the Potency read?
**A.** The Potency was “inactive”.

**Q.** With `COC(=O)/C=C\C(=O)OC` as the compound, how does the Potency read?
**A.** The Potency was “inactive”.

**Q.** For `Nc1c2ccccc2nc2ccccc12`, which Potency is on record?
**A.** The Potency was 16.8 µM (active).

**Q.** Which Potency does the source give for `Nc1c(I)cc(I)c(C(=O)N(CCC(=O)O)c2ccccc2)c1I` here?
**A.** The Potency was “inactive”.

**Q.** For `COc1ccc2cc(C=O)ccc2c1`, which Potency is on record?
**A.** Its Potency is “inactive”.

**Q.** For `Cc1cc(=O)oc2cc(O[C@@H]3SC[C@@H](O)[C@H](O)[C@H]3O)ccc12`, which Potency is on record?
**A.** The Potency was “inactive”.

**Q.** Which Potency does the source give for `Cn1cc(S(C)=O)c(=O)c2ccc(F)cc21` (stereo not given) here?
**A.** The Potency was “inactive”.

**Q.** Which Potency does the source give for `CNC[C@H](O)[C@@H](O)[C@H](O)[C@H](O)CO` here?
**A.** The Potency was “inactive”.

**Q.** With `CCOc1ncc(F)c(=O)[nH]1` as the compound, how does the Potency read?
**A.** Its Potency is “inactive”.

**Q.** Which Potency does the source give for `COc1ccccc1N1CCN(CC(O)COc2cc(OC)c(OC)c(OC)c2)CC1` (stereo not given) here?
**A.** The Potency was “inactive”.

**Q.** With `CC(=O)N(c1onc(C)c1C)S(=O)(=O)c1ccc(N)cc1` as the compound, how does the Potency read?
**A.** The Potency was “inactive”.

**Q.** For `O=C(O)CCC(=O)OC[C@@H](NC(=O)C(Cl)Cl)[C@H](O)c1ccc([N+](=O)[O-])cc1`, which Potency is on record?
**A.** Its Potency is “inactive”.

**Q.** With `C/C(=C1\CCOC(=O)S1)N(C=O)Cc1cnc(C)nc1N` as the compound, how does the Potency read?
**A.** Its Potency is “inactive”.
